Results taken from the supplement of paper PMC12067093, “Discovery and optimisation of a covalent ligand for TRIM25 and its application to targeted protein ubiquitination” (Chemical Science, 2025).
About 21,000 targets were measured; listed, in parts, are those with the largest changes and a random draw of the rest.

What follows are targets tested with CC1Cc2ccccc2N1C(=O)C1CCCN(C1)C(=O)CCl (mixture of isomers) [TRIM25 ligand 11 (diastereomer mixture)] (assay: probe-labelled cysteine peptide fold change vs DMSO (competition) (log2 fold change); higher = less target engagement (more negative = stronger competition)). Settings: 50 µM; THP-1; incubation time: 4 h.
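Also: competitive chemoproteomic profiling in live THP-1 cells with an iodoacetamide desthiobiotin (IA-DTB) probe, comparing probe-labelled peptide intensities in compound-treated cells against DMSO-treated controls.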

Chain of UniProt Q86XP3 (Q86XP3 whole entry, looked up): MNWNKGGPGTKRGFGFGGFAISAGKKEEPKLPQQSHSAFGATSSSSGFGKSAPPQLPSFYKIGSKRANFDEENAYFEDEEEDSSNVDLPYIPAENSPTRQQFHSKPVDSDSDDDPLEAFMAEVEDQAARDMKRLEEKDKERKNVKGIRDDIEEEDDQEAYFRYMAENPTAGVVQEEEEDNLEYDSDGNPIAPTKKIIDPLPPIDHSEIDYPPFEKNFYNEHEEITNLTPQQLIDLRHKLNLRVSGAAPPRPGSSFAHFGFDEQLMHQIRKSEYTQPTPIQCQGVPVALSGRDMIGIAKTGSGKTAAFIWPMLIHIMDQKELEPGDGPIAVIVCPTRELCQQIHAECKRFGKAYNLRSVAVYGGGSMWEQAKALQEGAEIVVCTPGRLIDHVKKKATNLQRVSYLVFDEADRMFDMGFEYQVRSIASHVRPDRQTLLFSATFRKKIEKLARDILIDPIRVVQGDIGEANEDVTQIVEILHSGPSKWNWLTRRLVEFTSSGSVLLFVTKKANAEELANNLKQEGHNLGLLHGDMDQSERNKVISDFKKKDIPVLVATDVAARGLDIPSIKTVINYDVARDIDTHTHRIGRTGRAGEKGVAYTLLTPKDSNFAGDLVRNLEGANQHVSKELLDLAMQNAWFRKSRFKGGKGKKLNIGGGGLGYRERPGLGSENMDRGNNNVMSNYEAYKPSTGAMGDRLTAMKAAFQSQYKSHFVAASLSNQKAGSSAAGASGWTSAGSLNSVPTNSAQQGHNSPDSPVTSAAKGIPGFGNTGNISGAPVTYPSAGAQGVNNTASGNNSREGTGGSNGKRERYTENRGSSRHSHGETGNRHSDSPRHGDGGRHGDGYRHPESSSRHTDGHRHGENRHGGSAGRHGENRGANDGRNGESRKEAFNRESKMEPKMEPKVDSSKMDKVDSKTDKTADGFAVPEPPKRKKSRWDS
Chain of UniProt Q15392 (Q15392 whole entry, looked up): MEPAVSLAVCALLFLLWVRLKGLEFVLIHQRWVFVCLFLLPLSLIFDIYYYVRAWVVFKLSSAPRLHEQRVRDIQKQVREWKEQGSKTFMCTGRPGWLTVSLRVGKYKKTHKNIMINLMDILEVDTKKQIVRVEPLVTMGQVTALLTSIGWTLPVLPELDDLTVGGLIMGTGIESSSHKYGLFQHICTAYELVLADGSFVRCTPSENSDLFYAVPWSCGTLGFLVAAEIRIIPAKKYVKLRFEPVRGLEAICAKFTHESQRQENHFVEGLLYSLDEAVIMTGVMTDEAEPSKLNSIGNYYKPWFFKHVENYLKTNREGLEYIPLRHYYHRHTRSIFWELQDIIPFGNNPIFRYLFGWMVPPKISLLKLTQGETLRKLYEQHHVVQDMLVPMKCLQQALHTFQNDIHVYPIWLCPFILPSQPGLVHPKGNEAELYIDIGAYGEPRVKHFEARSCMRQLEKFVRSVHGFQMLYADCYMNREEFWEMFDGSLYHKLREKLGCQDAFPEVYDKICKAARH
Chain of UniProt Q9BPW9 (Q9BPW9 whole entry, looked up): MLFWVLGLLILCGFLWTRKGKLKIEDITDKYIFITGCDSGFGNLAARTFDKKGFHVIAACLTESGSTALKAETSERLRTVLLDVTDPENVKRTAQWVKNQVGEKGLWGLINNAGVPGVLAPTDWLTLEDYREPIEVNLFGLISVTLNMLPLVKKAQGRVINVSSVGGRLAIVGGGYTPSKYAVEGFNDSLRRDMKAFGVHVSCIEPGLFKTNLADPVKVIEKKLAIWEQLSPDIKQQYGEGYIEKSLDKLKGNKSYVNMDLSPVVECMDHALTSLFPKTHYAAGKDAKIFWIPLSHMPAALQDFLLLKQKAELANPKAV
Chain of UniProt O43583 (O43583 whole entry, looked up): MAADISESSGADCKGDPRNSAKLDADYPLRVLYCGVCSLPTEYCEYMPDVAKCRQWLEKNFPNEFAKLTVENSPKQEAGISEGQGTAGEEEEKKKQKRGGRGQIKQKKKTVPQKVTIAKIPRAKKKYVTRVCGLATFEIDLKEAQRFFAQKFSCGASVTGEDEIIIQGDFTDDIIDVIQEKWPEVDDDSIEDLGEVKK
Chain of UniProt P26196 (P26196 whole entry, looked up): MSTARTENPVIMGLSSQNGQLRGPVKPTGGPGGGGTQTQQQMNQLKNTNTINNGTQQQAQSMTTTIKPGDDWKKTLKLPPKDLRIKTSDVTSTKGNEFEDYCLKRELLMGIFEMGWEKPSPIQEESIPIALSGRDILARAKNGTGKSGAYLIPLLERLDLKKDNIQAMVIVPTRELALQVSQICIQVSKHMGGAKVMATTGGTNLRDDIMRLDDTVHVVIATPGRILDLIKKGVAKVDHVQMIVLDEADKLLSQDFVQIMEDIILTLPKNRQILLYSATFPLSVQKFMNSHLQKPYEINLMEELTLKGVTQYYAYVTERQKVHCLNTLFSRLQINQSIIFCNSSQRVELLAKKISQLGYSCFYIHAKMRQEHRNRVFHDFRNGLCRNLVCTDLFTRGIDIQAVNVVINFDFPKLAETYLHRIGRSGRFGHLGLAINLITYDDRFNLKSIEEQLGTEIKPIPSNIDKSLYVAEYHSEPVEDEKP
Chain of UniProt Q9BTC0 (Q9BTC0 whole entry, looked up): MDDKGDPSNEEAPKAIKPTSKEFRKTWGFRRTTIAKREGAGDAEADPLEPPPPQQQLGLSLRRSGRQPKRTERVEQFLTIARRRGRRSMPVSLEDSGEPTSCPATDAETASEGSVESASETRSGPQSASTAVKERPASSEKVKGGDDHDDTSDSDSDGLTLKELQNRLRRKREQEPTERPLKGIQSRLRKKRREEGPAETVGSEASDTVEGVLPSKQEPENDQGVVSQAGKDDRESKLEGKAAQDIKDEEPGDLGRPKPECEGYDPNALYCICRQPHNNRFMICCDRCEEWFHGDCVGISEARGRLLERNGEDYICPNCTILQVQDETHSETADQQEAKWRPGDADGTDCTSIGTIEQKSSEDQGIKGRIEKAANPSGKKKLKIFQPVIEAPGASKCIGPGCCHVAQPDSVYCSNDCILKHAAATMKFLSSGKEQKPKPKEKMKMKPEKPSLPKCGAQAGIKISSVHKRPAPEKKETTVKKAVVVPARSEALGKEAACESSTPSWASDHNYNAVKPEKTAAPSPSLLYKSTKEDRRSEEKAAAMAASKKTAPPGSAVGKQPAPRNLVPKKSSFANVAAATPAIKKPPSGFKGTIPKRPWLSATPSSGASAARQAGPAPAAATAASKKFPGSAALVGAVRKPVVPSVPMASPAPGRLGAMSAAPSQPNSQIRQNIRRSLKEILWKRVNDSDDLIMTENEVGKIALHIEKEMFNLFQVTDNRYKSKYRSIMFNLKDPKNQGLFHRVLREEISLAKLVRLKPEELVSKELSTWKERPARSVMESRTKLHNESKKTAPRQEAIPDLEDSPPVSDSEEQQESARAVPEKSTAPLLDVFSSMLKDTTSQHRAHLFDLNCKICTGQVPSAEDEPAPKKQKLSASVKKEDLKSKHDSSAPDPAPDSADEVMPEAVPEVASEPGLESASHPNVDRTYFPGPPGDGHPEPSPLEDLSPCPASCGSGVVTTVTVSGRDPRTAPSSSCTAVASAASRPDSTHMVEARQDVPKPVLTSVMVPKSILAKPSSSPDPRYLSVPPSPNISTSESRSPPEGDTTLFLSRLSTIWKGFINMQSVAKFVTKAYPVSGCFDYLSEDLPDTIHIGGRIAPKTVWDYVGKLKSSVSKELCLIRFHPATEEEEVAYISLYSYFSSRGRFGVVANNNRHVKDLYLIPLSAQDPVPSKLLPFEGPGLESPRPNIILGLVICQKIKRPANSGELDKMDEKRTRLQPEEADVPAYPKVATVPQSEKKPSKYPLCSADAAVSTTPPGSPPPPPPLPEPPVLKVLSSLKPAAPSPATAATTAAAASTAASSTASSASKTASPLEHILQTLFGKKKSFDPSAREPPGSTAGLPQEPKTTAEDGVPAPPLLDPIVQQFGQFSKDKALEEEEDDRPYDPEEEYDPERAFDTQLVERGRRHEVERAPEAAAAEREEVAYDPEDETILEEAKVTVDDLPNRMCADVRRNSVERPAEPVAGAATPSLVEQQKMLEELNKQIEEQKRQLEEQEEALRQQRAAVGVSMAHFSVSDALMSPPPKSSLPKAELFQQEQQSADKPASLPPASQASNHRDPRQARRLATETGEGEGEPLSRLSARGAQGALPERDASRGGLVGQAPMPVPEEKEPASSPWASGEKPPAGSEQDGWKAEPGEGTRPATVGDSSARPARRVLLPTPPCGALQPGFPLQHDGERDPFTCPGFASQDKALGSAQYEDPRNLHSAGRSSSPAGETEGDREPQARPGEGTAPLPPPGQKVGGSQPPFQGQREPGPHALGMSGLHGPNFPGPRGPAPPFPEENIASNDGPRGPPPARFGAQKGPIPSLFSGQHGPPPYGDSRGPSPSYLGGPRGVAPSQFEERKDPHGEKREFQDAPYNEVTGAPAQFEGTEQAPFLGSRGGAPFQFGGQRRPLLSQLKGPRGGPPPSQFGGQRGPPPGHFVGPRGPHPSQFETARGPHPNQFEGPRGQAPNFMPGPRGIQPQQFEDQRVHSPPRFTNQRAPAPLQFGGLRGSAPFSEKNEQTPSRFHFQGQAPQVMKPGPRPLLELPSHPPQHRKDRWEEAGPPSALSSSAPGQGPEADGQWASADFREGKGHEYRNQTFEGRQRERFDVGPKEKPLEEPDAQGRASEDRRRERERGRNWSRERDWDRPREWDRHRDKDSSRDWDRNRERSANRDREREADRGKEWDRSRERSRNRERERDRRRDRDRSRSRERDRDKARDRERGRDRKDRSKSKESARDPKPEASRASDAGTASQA
Chain of UniProt Q9Y394 (Q9Y394 whole entry, looked up): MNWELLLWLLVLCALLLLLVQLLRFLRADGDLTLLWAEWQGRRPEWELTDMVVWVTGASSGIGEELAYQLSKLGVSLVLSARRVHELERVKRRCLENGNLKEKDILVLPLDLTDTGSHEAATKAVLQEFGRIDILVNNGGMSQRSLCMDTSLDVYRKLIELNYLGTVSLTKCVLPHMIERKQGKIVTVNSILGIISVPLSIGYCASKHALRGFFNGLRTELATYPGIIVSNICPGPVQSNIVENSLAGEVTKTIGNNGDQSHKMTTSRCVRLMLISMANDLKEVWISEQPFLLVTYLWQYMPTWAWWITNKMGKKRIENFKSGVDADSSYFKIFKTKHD

Target	probe-labelled cysteine peptide fold change
CTNNBL1_Q8WYA6_370_VLDHAMIGPEGTDNCHK (UniProt Q8WYA6)	-0.103
DENR_O43583_44_VLYCGVCSLPTEYCEYMPDVAK (UniProt O43583)	-0.0802
DNM1L_O00429_300_LLMHHIRDCLPELK (UniProt O00429)	-0.178
DDX42_Q86XP3_339+346_ELCQQIHAECK (UniProt Q86XP3)	-0.045
DHRS7_Q9Y394_233_TELATYPGIIVSNICPGPVQSNIVENSLAGEVTK (UniProt Q9Y394)	0.0763
DYNC1LI2_O43237_104_CNVWILDGDLYHK<|>DYNC1LI1_Q9Y6G9_117_CNVWILDGDLYHK (UniProt Q9Y6G9+O43237)	0.0237
DDX28_Q9NUL7_453_DILLCTDIASR (UniProt Q9NUL7)	0.0393
DIP2B_Q9P265_1282_TCVVVAEERPR<|>DIP2C_Q9Y2E4_1263_TCVVVAEERPR (UniProt Q9Y2E4+Q9P265)	0.197
DNM2_P50570-3_427_CVDLVVSELATVIK (UniProt P50570)	0.0756
COX17_Q14061_23+24_KPLKPCCACPETK (UniProt Q14061)	-0.745
CSTF2_P33240_62_GYGFCEYQDQETALSAMR (UniProt P33240)	-0.471
DNAJC10_Q8IXB1_161_EFDAAVNSGELWFVNFYSPGCSHCHDLAPTWR (UniProt Q8IXB1)	-0.235
CSNK1A1_P48729_249_MSTPVEVLCK (UniProt P48729)	-0.401
DYNC1H1_Q14204_4644_GVAVLCTE (UniProt Q14204)	0.0643
DDX6_P26196_324_VHCLNTLFSR (UniProt P26196)	0.183
DPYSL2_Q16555_133_SCCDYSLHVDISEWHK (UniProt Q16555)	-0.000105
DHCR24_Q15392_393_CLQQALHTFQNDIHVYPIWLCPFILPSQPGLVHPK (UniProt Q15392)	-0.425
DCTN4_Q9UJW0_280_CEHNLSKPEFNPTSIK (UniProt Q9UJW0)	0.175
DHRS9_Q9BPW9_60_GFHVIAACLTESGSTALK (UniProt Q9BPW9)	0.197
DPP8_Q6V1X1_611_LSSPEDDPTCK (UniProt Q6V1X1)	0.0507

Target	probe-labelled cysteine peptide fold change
DHX30_Q7L2E3_286_LSTLTLLWPCPMTFVAK (UniProt Q7L2E3)	-0.944
DPP9_Q86TI2_184_TQCSGPR (UniProt Q86TI2)	-0.073
DIAPH1_O60610_1227_AGCAVTSLLASELTK (UniProt O60610)	-0.221
CPNE8_Q86YQ8_118_HDFLGQVFCTLGEIVGSQGSR (UniProt Q86YQ8)	0.595
CYTH1_Q15438_323_EVEDSKKPNCFELYIPDNK (UniProt Q15438)	-0.14
DDX17_Q92841_166+199_GGDVCPKPVFAFHHANFPQYVMDVLMDQHFTEPTPIQCQGFPLALSGR (UniProt Q92841)	-0.604
DOP1B_Q9Y3R5_70_LAQCLHPALPSGVHLK (UniProt Q9Y3R5)	0.136
DIDO1_Q9BTC0_455_CGAQAGIK (UniProt Q9BTC0)	-0.185
CORO7_P57737_691_IVWVCDGR (UniProt P57737)	0.334
CTR9_Q6PD62_196_TNPGCPAEVR (UniProt Q6PD62)	0.0417
DYNC1H1_Q14204_4438_QDLADVVQVCEGK (UniProt Q14204)	0.0819
DIAPH2_O60879_484_LDIDLTHLIDSCVNK (UniProt O60879)	0.095
DLD_P09622_484_VCHAHPTLSEAFR (UniProt P09622)	-0.123
DCP1A_Q9NPI6_39_QHDPYITSIADLTGQVALYTFCPK (UniProt Q9NPI6)	0.205
DHX15_O43143_774_IAPQYYDMSNFPQCEAKR (UniProt O43143)	-0.211
DNMT1_P26358_580_HAQFVVEQVESYDEAGDSDEQPIFLTPCMR (UniProt P26358)	0.604
DSTN_P60981_39_AVIFCLSADK (UniProt P60981)	-0.00534
DYNC1H1_Q14204_3573_WQASSLPADDLCTENAIMLK (UniProt Q14204)	-0.286
DARS_P14868_130_IGSCTQQDVELHVQK (UniProt P14868)	0.0472
